Entries with a potency or affinity are not part of this list.
system: Klebsiella pneumoniae; details: Concentration 32 ug.mL-1;; ASSAY_TEST Inhibition of Bacterial Growth; detection method Absorption (OD600); MEDIA CAMHB; plate type 384well; NBS; CORNING #3640; time 18 hr

With `CCOc1ccccc1NC(=O)Cn1nc2c(Sc3cccc(C)c3)nccn2c1=O` as the compound, how does the Inhibition read?
Its Inhibition is 9.01%.

With `N#CCSc1nnc2c(=O)n(-c3ccc(Br)cc3)ccn12` as the compound, how does the Inhibition read?
The Inhibition was 12.03%.

`Cc1ccc(CN(c2ccc3c(c2)OCO3)S(=O)(=O)c2ccc3nnc(C)n3c2)cc1` was tested. Which Inhibition did it give?
The Inhibition was 2.15%.

For `O=C(CSc1nc2ccccc2n2cnnc12)Nc1ccc2c(c1)OCCO2`, which Inhibition is on record?
Its Inhibition is 4.35%.

For `O=C(Cn1nc2ccc(C(=O)NCc3ccccc3)cn2c1=O)Nc1ccc(Br)cc1`, which Inhibition is on record?
The Inhibition was -0.54%.

How did the Inhibition turn out when `CCOc1ccc(-n2ccn3c(SCC(N)=O)nnc3c2=O)cc1` was run?
Its Inhibition is 16.24%.

How did the Inhibition turn out when `CCOc1ccccc1CNC(=O)CCc1nnc2ccc(-c3ccc(C)cc3)nn12` was run?
The Inhibition was 6.87%.

With `CCOC(=O)c1ccc(NC(=O)Cn2nc3ccc(S(=O)(=O)C(C)(C)C)nn3c2=O)cc1` as the compound, how does the Inhibition read?
Its Inhibition is 4.44%.

`Cc1cccc(NC(=O)Cn2nc3c4cc(-c5ccc(Cl)cc5)nn4ccn3c2=O)c1C` was tested. Which Inhibition did it give?
Its Inhibition is 3.93%.

Which Inhibition does the source give for `COc1ccc(OC)c(NC(=O)Cn2nc3ccc(SCc4ccc(Cl)cc4)nn3c2=O)c1` here?
Its Inhibition is 2.51%.

How did the Inhibition turn out when `CC(C)Sc1ccc2nn(CC(=O)Nc3ccc(Cl)cc3F)c(=O)n2n1` was run?
The Inhibition was 7.97%.

`Cc1ccc(Cn2c(=O)c3ccccc3n3c(=O)n(CC(=O)Nc4ccc5c(c4)OCCO5)nc23)cc1` was tested. Which Inhibition did it give?
Its Inhibition is 10.7%.

With `CCc1cccc(C)c1NC(=O)Cn1nc2ccc(SCc3ccc(Cl)cc3)nn2c1=O` as the compound, how does the Inhibition read?
The Inhibition was 2.49%.

For `Cc1cc2nn(CC(=O)Nc3ccc(F)cc3F)c(=O)n2c(Nc2ccc(F)c(C)c2)n1`, which Inhibition is on record?
The Inhibition was 11.68%.

With `Cc1cc(C)c(NC(=O)Cn2nc3ccc(SCc4ccc(Cl)cc4)nn3c2=O)c(C)c1` as the compound, how does the Inhibition read?
Its Inhibition is 3.59%.

`CC1CCCN(c2nccn3c(=O)n(CC(=O)Nc4ccc5c(c4)OCO5)nc23)C1` (centres undefined) was tested. Which Inhibition did it give?
The Inhibition was 1.66%.

With `Cc1ccc(NC(=O)Cn2nc3c(Oc4ccccc4Cl)nccn3c2=O)cc1F` as the compound, how does the Inhibition read?
The Inhibition was 12.22%.

Which Inhibition does the source give for `CCOC(=O)c1ccc(NC(=O)Cn2nc3ccc(SC(C)(C)C)nn3c2=O)cc1` here?
Its Inhibition is 7.26%.

`Cc1cccc(C)c1NC(=O)CSc1nc2ccccc2n2c(C)nnc12` was tested. Which Inhibition did it give?
The Inhibition was 9.22%.

How did the Inhibition turn out when `COc1cc(NC(=O)C(C)Sc2nnc3c(=O)n(-c4ccc(F)cc4)ccn23)cc(OC)c1` (centres undefined) was run?
Its Inhibition is 6.23%.

With `Cc1ccc(N(CC(=O)OC(C)(C)C)S(=O)(=O)c2ccc3nnc(C)n3c2)cc1` as the compound, how does the Inhibition read?
Its Inhibition is 4.9%.

For `COc1ccc(NC(=O)Cn2nc3c(Sc4ccccc4)nccn3c2=O)cc1Cl`, which Inhibition is on record?
Its Inhibition is -2.59%.

With `NC(=O)CSc1nnc2c(=O)n(-c3ccc(F)cc3)ccn12` as the compound, how does the Inhibition read?
Its Inhibition is 0.07%.

With `Cn1c(=O)c2ccc(C(=O)NC3CCCC3)cc2n2c(SCC(=O)Nc3cc(F)ccc3F)nnc12` as the compound, how does the Inhibition read?
The Inhibition was 7.15%.

`Cc1ccc(C)c(Cn2nc3n(CCC(C)C)c(=O)c4sccc4n3c2=O)c1` was tested. Which Inhibition did it give?
Its Inhibition is 11.36%.

`COc1cccc(NC(=O)Cn2nc3c4c5c(sc4ncn3c2=O)CCCC5)c1` was tested. Which Inhibition did it give?
Its Inhibition is 10.28%.

How did the Inhibition turn out when `Cc1ccc(Oc2nccn3c(=O)n(CC(=O)Nc4ccc(Br)cc4)nc23)cc1` was run?
Its Inhibition is 6.74%.

How did the Inhibition turn out when `CC(C)Cn1c(=O)c2ccc(C(=O)NC3CCCCC3)cc2n2c(=O)n(CC#N)nc12` was run?
Its Inhibition is 10.69%.

How did the Inhibition turn out when `Cc1ccc(Oc2nccn3c(=O)n(CC(=O)NCc4cccs4)nc23)cc1` was run?
Its Inhibition is 11.41%.

`Cc1nnc2ccc(S(=O)(=O)N(Cc3cccc(Cl)c3)c3ccc(F)cc3)cn12` was tested. Which Inhibition did it give?
The Inhibition was 8%.

For `COc1cccc(-n2ccn3c(SCC(=O)c4ccc(OC)c(OC)c4)nnc3c2=O)c1`, which Inhibition is on record?
Its Inhibition is 7.59%.

`COc1ccc(N(Cc2ccc(C)cc2)S(=O)(=O)c2ccc3nnc(C)n3c2)cc1` was tested. Which Inhibition did it give?
Its Inhibition is -1.06%.

How did the Inhibition turn out when `Cc1cc(C)c(NC(=O)Cn2nc3ccc(-c4ccc(C)c(C)c4)nn3c2=O)c(C)c1` was run?
Its Inhibition is -8.22%.

With `CCOC(=O)c1ccccc1NC(=O)CSc1nc2ccccc2n2c(C(C)C)nnc12` as the compound, how does the Inhibition read?
The Inhibition was 12.78%.

`CC(C)CCn1c(=O)c2sccc2n2c(=O)n(CC(N)=O)nc12` was tested. Which Inhibition did it give?
Its Inhibition is 10.09%.

`CN(C(=O)Cn1nc2n(Cc3ccco3)c(=O)c3sccc3n2c1=O)c1ccccc1` was tested. Which Inhibition did it give?
Its Inhibition is -0.68%.

With `COc1ccc(NC(=O)Cn2nc3ccc(-c4ccc(C)c(C)c4)nn3c2=O)cc1OC` as the compound, how does the Inhibition read?
Its Inhibition is 6.13%.

For `COc1ccc(NC(=O)Cn2nc3c(Sc4ccccc4)nccn3c2=O)cc1OC`, which Inhibition is on record?
The Inhibition was 6.09%.

For `O=C(CCc1nnc2c(N3CCCCC3)nc3ccccc3n12)NCc1ccccc1Cl`, which Inhibition is on record?
The Inhibition was 12.77%.

Source: ChEMBL document CHEMBL4513146, “CO-ADD screening of Karazin Kharkiv National University (Ukraine) compounds”
